In PubChem BioAssay AID624330 (Southern Research Specialized Biocontainment Screening …, 2012):
Out of some 340,000 compounds screened, about 2,100 (0.62%) were called active.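 How the source made its calls: active means first-screen hits whose inhibition reached a set limit at any dose in the follow-up dose series; inconclusive means inhibition above the set first-screen limit but never retested; inactive means the rest.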 These entries were drawn from the full list. Potency and affinity values are given separately.

Target: Rac GTPase-activating protein 1 (Homo sapiens) (UniProt Q9H0H5)
Assay: blockers of MgcRacGAP-driven Rac1 GTP hydrolysis – biochemical, ADP Hunter fluorescence, primary and confirmatory, confirmation (AID 624330);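 further: fluorescence reports GDP produced by GAP-driven GTP hydrolysis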
Conditions: MgcRacGAP-stimulated Rac1 GTP hydrolysis, at 30 µM, active compounds read high, GST-tagged Rac1 F28L mutant substrate

Sequence of Rac GTPase-activating protein 1 (Homo sapiens) (Q9H0H5 whole entry, looked up): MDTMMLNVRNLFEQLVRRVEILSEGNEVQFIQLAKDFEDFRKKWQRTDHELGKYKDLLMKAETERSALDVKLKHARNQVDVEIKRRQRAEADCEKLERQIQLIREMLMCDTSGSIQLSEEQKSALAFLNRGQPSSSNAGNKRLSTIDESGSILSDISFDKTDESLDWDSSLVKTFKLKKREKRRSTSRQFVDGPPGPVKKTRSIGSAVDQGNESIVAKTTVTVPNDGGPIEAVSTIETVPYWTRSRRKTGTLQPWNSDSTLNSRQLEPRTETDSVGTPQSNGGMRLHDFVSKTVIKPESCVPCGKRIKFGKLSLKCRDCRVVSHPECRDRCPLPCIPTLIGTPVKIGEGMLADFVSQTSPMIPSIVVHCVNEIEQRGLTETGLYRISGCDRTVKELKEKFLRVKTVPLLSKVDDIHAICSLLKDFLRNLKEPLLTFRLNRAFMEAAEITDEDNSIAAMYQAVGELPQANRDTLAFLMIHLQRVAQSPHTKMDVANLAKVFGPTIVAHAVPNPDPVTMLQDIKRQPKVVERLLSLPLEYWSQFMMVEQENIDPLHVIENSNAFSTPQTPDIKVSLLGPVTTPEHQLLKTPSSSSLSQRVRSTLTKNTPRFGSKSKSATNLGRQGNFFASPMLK

inhibition, inactive:
Cc1ccc(S(=O)(=O)NN2C(=O)c3ccccc3NC2(C)C)cc1 6.9%
CC[C@H](C)[C@H](NC(N)=O)C(=O)Nc1ccc2c(c1)OCO2 3.75%
N#Cc1ccccc1S(=O)(=O)N1CCC(C(=O)Nc2cccc(C(=O)NC3CC3)c2)CC1 -0.25%
CCOC(=O)c1c(/N=C/c2ccc(C)cc2O)sc2c1CCC2 5.81%
CCOC(=O)c1c(/N=C/c2ccc(OC)cc2O)sc2c1CCN(C)C2 17%
Cc1cc(C(=O)O)ccc1N=Cc1c(O)ccc2ccccc12 3.39%
CCOC(=O)c1cc(CC)sc1/N=C/c1c(O)ccc2ccccc12 8.65%
N#Cc1ccc(OCC(=O)N2CCN(C(=O)c3ccco3)CC2)cc1 3.79%
Cc1cc(COc2ccccc2OCc2cc(C)no2)on1 9.58%
CCOC(=O)c1c(N)sc(N)c1C(=O)OCC 7.17%
CCOC(=O)c1c(NC(C)=O)sc2c(O)c(Br)ccc12 4.12%
CCOC(=O)c1c(N)sc2c(OCC)c(Br)ccc12 5.92%
CCOC(=O)c1c(NC(C)=O)sc2c(OC)c(Br)ccc12 -9.05%
CN(CC(=O)Nc1ccc(F)cc1)C(=O)COC(=O)CCN1C(=O)C2CC=CCC2C1=O (stereo not drawn) 2.06%
O=C(CSc1nc(=O)n(CCN2CCOCC2)c2c1CCCC2)Nc1ccc([N+](=O)[O-])cc1 -4.11%
COc1ccc(NC(=O)NNC(=O)C(C)Oc2ccc3ccccc3c2)cc1OC (stereo not drawn) 12.5%
CCn1c(=O)c2c3c(sc2n(C)c1=O)CCC3 10.3%
CCn1c(=O)c2c3c(sc2n2cnnc12)CCC3 4.61%
c1ccc(CN2CCC3CC2c2cc(N4CCOCC4)ccc23)cc1 (stereo not drawn) 11.4%
O=C1OCC2=C1C(c1ccc(F)cc1)Sc1ccccc1N2 (stereo not drawn) -0.0633%
CCOC(=O)c1c(C)[nH]c2c1cc(O)c1ccccc12 13.6%
CCOC(=O)c1c(OCC)[nH]c2ccc(O)cc12 7.01%
CS(=O)(=O)N1CCN(c2ccc(NC(=O)CSc3ccc(Cl)cc3)cc2)CC1 3.35%
C=CC[n+]1c(/C=C2\C=Cc3cc(C)ccc3N2CC)ccc2ccccc21 17.6%
CCN1/C(=C\c2ccc3cc(C)ccc3[n+]2CC)Sc2cc(C)c(C)cc21 5.51%
CCN1/C(=C/c2ccc3ccccc3[n+]2CCCS(=O)(=O)[O-])C=Cc2cc(C)ccc21 5.54%
CCN1/C(=C/c2ccc3cccc(C)c3[n+]2CC)Sc2ccccc21 17.8%
CCN1/C(=C/c2ccc3cc(C)cc(C)c3[n+]2CC)Sc2cc(C)ccc21 24.3%
CCN1/C(=C/c2ccc3cc(C)ccc3[n+]2CC)Sc2cc(C)c(C)cc21 15.9%
Cc1ccc2c(c1)S/C(=C\c1cccc[n+]1C)N2CCO 4.89%
CCN1/C(=C/c2ccc3cc(C)ccc3[n+]2CC)Sc2ccc3sccc3c21 6.5%
Cc1ccc2nc(SCC(=O)Nc3ccccc3F)nc(=O)n2c1 3.36%
Cc1ccc(N(CC(=O)NCc2ccco2)C(=O)CCC(=O)Nc2ccccn2)c(C)c1 10.2%
CS(=O)(=O)N(CC(=O)N/N=C/c1cccs1)c1cccc(Cl)c1Cl 11.9%
NS(=O)(=O)c1ccc(CNC(=O)Cc2ccc(S(=O)(=O)N3CCOCC3)s2)cc1 9.4%
C/C(=N\NC(=O)c1c[nH]c2ccccc12)c1ccc2c(c1)OCO2 12.8%
Fc1ccccc1/C=N/N1CCN(Cc2ccccc2Cl)CC1 -7.94%
CCN(CC)S(=O)(=O)c1ccc(NC(=O)c2cccc3c2C(=O)N(CCOC)C3)cc1 8.69%
Cc1ccccc1N1C(=O)C(Cl)=C(N2CCCCCC2)C1=O -5.76%
CN1CCN(C2=C(Cl)C(=O)c3ccccc3C2=O)CC1 12.8%
COC(=O)[C@]1(Cc2ccccc2)N[C@H](CN(C)C(=O)c2ccc(F)cc2)[C@@H]2C(=O)N(C)C(=O)[C@@H]21 1.31%
Cc1c2ccccc2c(C)c2c1ccc1ccccc12 0.81%
CCCCC[n+]1cccc2c3ccccc3ccc21 16.4%
O=C(Nc1cccc2ccccc12)N1CCOCC1 -1.28%
O=C(Cc1cccs1)Nc1nncs1 0.97%
CCOC(=O)N1CCN(C(=O)c2ccc3c(=O)n(CCc4ccccc4)c(=S)[nH]c3c2)CC1 5.18%
Cc1ccc(Cl)cc1N1CCN(C(=O)Cn2ccc3ccccc3c2=O)CC1 4.81%
CCN1CCN(CCCNC(=O)C2CCN(c3nnc(-n4cccc4)s3)CC2)CC1 16.4%
CCOc1ccc(CCNC(=O)C2CCN(c3nnc(-n4cccc4)s3)CC2)cc1 -0.04%
CCOCC(=O)Nc1ccc(-c2cn3cccnc3n2)cc1 1.23%
CCCCn1nc(C(=O)Nc2cc(C(F)(F)F)ccc2N2CCOCC2)ccc1=O 4.58%
O=C(CSc1nnnn1-c1cccc2ccccc12)Nc1ccc(N2CCOCC2)c(Cl)c1 -5.56%
Cc1cccc(N=Cc2c(O)cc(C)oc2=O)c1 5.21%
CCOc1ccc(N=Cc2c(O)cc(C)oc2=O)cc1 30%
CC1Cc2ccccc2N1C(=O)COc1nc2ccccc2nc1N1CCOCC1 (stereo not drawn) 0.29%
CN1/C(=C/C=N/NC(=O)c2ccc([N+](=O)[O-])cc2)C(C)(C)c2ccccc21 2.66%
CN1/C(=C\C=N\O)C(C)(C)c2ccccc21 15.1%
CN1/C(=C\C=Nc2ccc3ccccc3c2)C(C)(C)c2ccccc21 12.2%
CN1/C(=C\C=N\NC(=O)c2cccnc2)C(C)(C)c2ccccc21 4.5%
CO/N=C/C=C1/N(C)c2ccccc2C1(C)C 6.44%
Cc1ccccc1N=C/C=C1\N(C)c2ccccc2C1(C)C 4.55%
COC(=O)CCCCC(=O)C1C(=O)CC(C)(C)C(C(=O)OC)C1=O (stereo not drawn) 2.31%
CC1(C2CC(C(F)(F)F)n3nc(C(=O)O)cc3N2)CC1 (stereo not drawn) 5.89%
O=C(Nc1ccc(C(=O)N2CCCCC2)cc1)c1ccccc1Br 3.41%
COc1ccc(/C=C/C(=O)Oc2ccc(/C=N/NC(=O)c3ccccc3)cc2)cc1OC 3.85%
O=C(CN1CCN(Cc2ccccc2)CC1)N/N=C/c1cccs1 2.1%
N/C(Cc1ccc([N+](=O)[O-])cc1)=N\OC(=O)C(c1ccccc1)c1ccccc1 8.53%
NC(CSCc1ccccc1Cl)C(=O)O (stereo not drawn) -0.96%
CCc1ccc(OCC(=O)N2CC(C(N)=O)Oc3ccccc32)cc1 (stereo not drawn) 4.28%
Cc1ccc2nc(/C(C#N)=C/c3ccccc3C(=O)O)[nH]c2c1 16%
COc1cc(/C=C(\C#N)c2nc3ccccc3[nH]2)cc(Br)c1OCc1ccccc1 6.48%
COc1cc(/C=C(/C#N)c2nc3ccccc3c(=O)[nH]2)ccc1O 19.3%
COc1ccc(/C=C(\C#N)C(=O)c2c(C)[nH]c3ccccc23)cc1OC 10.7%
COc1cc(/C=C(\C#N)C(=O)c2c(C)[nH]c3ccccc23)cc(OC)c1OC 15.4%
COc1cc(/C=C(\C#N)c2nc3ccccc3[nH]2)cc(Br)c1OCc1ccc(F)cc1 6.53%
Cc1cc2nc(/C(C#N)=C/c3ccncc3)[nH]c2cc1C 10.2%
COc1ccc(/C=C(\C#N)c2nc3ccccc3[nH]2)cc1O 18.2%
O=C(CCn1cnnn1)NC1CCCN(Cc2ccccc2F)C1 (stereo not drawn) -0.5%
CN(C)c1ccc(C=NNC(=O)c2cccnc2)cc1 1.95%
CCCCN(C(=O)c1ccc2c(c1)S(=O)(=O)N=C1CCCCCN12)c1c(N)n(CCCC)c(=O)[nH]c1=O -0.05%
CC1C(=O)Nc2ccc(S(=O)(=O)NCc3ccc(Cl)cc3)cc2NC1=O (stereo not drawn) 7.58%
Cc1ccc(F)cc1NC(=O)CCOc1ccccc1 -2.1%
CCCc1cc(=O)n2nc(N3CCC(C(=O)NCc4ccco4)CC3)sc2n1 4.69%
COc1cc2c(cc1NC(=O)c1ccncc1)oc1ccccc12 14.9%
C=Cn1cc(CNC[C@H]2O[C@@H](n3ccc(N)nc3=O)[C@H](O)[C@@H]2O)c(C)n1 0.77%
COc1ccc(CCNS(=O)(=O)c2ccc(-n3cnnn3)cc2)cc1OC 4.09%
O=C(Nc1nc2ccccc2[nH]1)Nc1ccccc1F -2.47%
CCCc1ccc2oc(C(=O)N3CCCC3)c(C)c2c1 3.8%
O=C(NC1CCN(S(=O)(=O)c2ccc(F)cc2)CC1)c1cccc(F)c1 4.4%
Cc1cc2nc3ccc(N(C)C)cc3nc2cc1N 18.1%
Cc1ccc(-n2nc3cc(C)c(N)cc3n2)cc1 8.27%
CS(=O)(=O)N1CCN(c2ccccc2NC(=O)c2ccc(Cl)cc2)CC1 13.8%
O=[N+]([O-])c1ccc2nonc2c1Nc1ccccc1 5.91%
O=[N+]([O-])c1c(Nc2ccccc2O)cc(Cl)c2nonc12 16.1%
O=[N+]([O-])c1ccc(Nc2ccccc2O)c2nonc12 19.7%
CC(=O)c1ccc(Nc2ccc([N+](=O)[O-])c3nonc23)cc1 4.9%
O=[N+]([O-])c1c(Nc2ccc(O)cc2)cc(Cl)c2nonc12 16.8%
CN(C)c1cc(Nc2ccc(O)cc2)c([N+](=O)[O-])c2nonc12 13.9%
